In PubChem BioAssay (EPA / NIEHS):
Results filed as inconclusive are left out. Activity calls are given as the source filed them. The calls were made as follows: active = hit-call score of the fitted dose curve at least 0.9, where 1 is the maximum; inconclusive = response in the unintended direction; inactive = score below 0.9.

Assay: TOX21_p53_BLA_p5_viability: Viability Assessment in the Tox21 HCT-116 p53 Agonism Beta-lactamase Assay, Phase 5 (AID 2283600)
Text: TOX21_p53_BLA_p5 is a cell-based, single-readout assay that uses HCT116, a human intestinal cell line, […] in a 1536-well plate.TOX21_p53_BLA_p5_viability is an assay readout measuring cellular ATP content and detected with CellTiter-Glo Luciferase-coupled ATP quantitation.TOX21_p53_BLA_p5_viability used a type of viability reporter where loss-of-signal activity can be used to understand changes in the cell viability. Furthermore, this assay endpoint can be referred to as a secondary readout, because this assay has produced multiple assay endpoints where this one serves a viability function. To generalize the intended target to other relatable targets, this assay endpoint is annotated to the cell cycle intended target family, where the subfamily is cytotoxicity.
Thawing Method: Place 14 mL of pre-warmed thaw medium into a 15 mL of conical tub. Remove the vial of cells to be thawed from liquid nitrogen and thaw rapidly by placing at 37C in a water bath with gentle agitation for 1-2 minutes. Decontaminate the vial by wiping with 70% ethanol before opening in a biological safety cabinet. Transfer the vial contents drop-wise into 14 mL of thaw medium in a sterile 15-mL conical tub. Centrifuge cells at 900 rpm for 4 minutes and resuspend in thaw medium. Transfer contents to the T75 tissue culture flask containing Thaw Medium and place flask in a humidified 37C/5% CO2 incubator. Switch to growth medium at first passage.Propagation Method: Aspirate medium, rinse once in DPBS, add 0.25% Trypsin/EDTA and swirl to coat the cell evenly. Add an equal volume of Growth Medium to inactivate Trypsin after 2-3 minutes incubation at 37C. Centrifuge cells at 900 rpm for 4 minutes and resuspend in growth medium. Cell should be passage or fed at least twice a week.Assay Protocol: Harvest cells from culture in growth medium and resuspend in assay medium. 2.2 Dispense 4000 cells/5 uL/well into 1536-well black/clear bottom plates using a Multidrop dispenser. After the cells were incubated at 37C for 5 hours, 23 nL of compounds dissolved in DMSO were transferred to the assay plate by a PinTool resulting in a 217-fold dilution. Incubate the plates for 16 hours at 37C, 5% CO2. Add 1 uL of 6X LiveBLAzer FRET B/G (CCF4-AM) Substrate Mixture to each well using a BioRAPTR dispenser and incubate the plates at room temperature for 2 hours. Measure fluorescence intensity at 460 and 530 nm emission and 405 nm excitation by an Envision detector. Data is expressed as the ratio of 460nm/530nm emissions. Add 4 uL of Cell-titer Glo to each well using BioRAPTR and incubate the plates at room temperature for […]. For cell viability readout that measures cytotoxicity, 4 ul/well of CellTiter-Glo reagent was added into the assay plates using a Flying Reagent Dispenser. After 30 min incubation at room temperature, the luminescence intensity in the plates was measured using a ViewLux plate reader.

SMILES	outcome	AC50
NCCO/C=C/[C@H](N)C(=O)O	inactive	
CC(C)(C)C1(CCc2ccc(Cl)cc2)CO1 (stereo not given)	inactive	
Cc1cc(CC(C)CC(C)(C)C)n(O)c(=O)c1 (stereo not given) (tested in a mixture with another compound)		41.8 µM (active)
N.N.O=C([O-])C1(C(=O)[O-])CCC1.[Pt+4]	inactive	
CC(C)(C)NC[C@H](O)COc1nsnc1N1CCOCC1	inactive	
CO[C@H]1C[C@H](O[C@H]2[C@H](C)O[C@@H](O[C@@H]3/C(C)=C/C[C@@H]4C[C@@H](C[C@]5(C=C[C@H](C)[C@@H](C6CCCCC6)O5)O4)OC(=O)[C@@H]4C=C(C)[C@@H](O)[C@H]5OC/C(=C\C=C\[C@@H]3C)[C@]54O)C[C@@H]2OC)O[C@@H](C)[C@@H]1O		6.84 µM (active)
CC(N)C12CC3CC(CC(C3)C1)C2 (stereo not given)	inactive	
CCSc1ccc2c(c1)N(CCCN1CCN(C)CC1)c1ccccc1S2	inactive	
CCCCCCCCCCCCCCCC[N+](C)(C)CCN(Cc1ccc(OC)cc1)c1ncccn1	inactive	
CCOc1ccc(NC(C)=O)cc1N	inactive	
NCCCC[C@H](NC(=O)[C@@H]1CCCN1C(=O)[C@@H]1CSSC[C@H](N)C(=O)N[C@@H](Cc2ccc(O)cc2)C(=O)N[C@@H](Cc2ccccc2)C(=O)N[C@@H](CCC(N)=O)C(=O)N[C@@H](CC(N)=O)C(=O)N1)C(=O)NCC(N)=O	inactive	
COc1cc(NC(C)CCCN)c2ncccc2c1 (stereo not given)	inactive	
Cc1cc(-n2c(=O)[nH]c(=O)n(C)c2=O)ccc1Oc1ccc(S(=O)(=O)C(F)(F)F)cc1	inactive	
CCN(CC)C(=O)Nc1ccc(OCC(O)CNC(C)(C)C)c(C(C)=O)c1 (stereo not given)	inactive	
O=c1cc(CO)occ1O	inactive	
C=C[C@]1(C)C[C@@H](OC(=O)CO)[C@]2(C)[C@H](C)CC[C@]3(CCC(=O)[C@H]32)[C@@H](C)[C@@H]1O	inactive	
CCCCCCCCN	inactive	
C[C@]12CCC(=O)C=C1CC[C@@H]1[C@@H]2[C@@H](O)C[C@@]2(C)[C@H]1CC[C@]2(O)C(=O)COP(=O)(O)O	inactive	
CC(O)[C@@H]1NC(=O)[C@H](CCCCN)NC(=O)[C@@H](Cc2c[nH]c3ccccc23)NC(=O)[C@H](Cc2ccccc2)NC(=O)[C@@H](NC(=O)[C@H](N)Cc2ccccc2)CSSC[C@@H](C(=O)N[C@H](CO)[C@@H](C)O)NC1=O (stereo not given in full)	inactive	
CC1(C)S[C@@H]2[C@H](NC(=O)[C@H](N)c3ccccc3)C(=O)N2[C@H]1C(=O)OCOC(=O)[C@@H]1N2C(=O)C[C@H]2S(=O)(=O)C1(C)C	inactive	

SMILES	outcome	AC50
CC(C)Nc1cccnc1N1CCN(C(=O)c2cc3cc(NS(C)(=O)=O)ccc3[nH]2)CC1	inactive	
COc1cc2ncnc(Nc3ccc(F)c(Cl)c3)c2cc1OCCCN1CCOCC1	inactive	
Brc1cc(Oc2cc(Br)c(Br)c(Br)c2Br)c(Br)c(Br)c1Br	inactive	
CCCCCC[C@@H](CCC)C(=O)O	inactive	
CCCCCCCCCCCCCCCCCCOCCO	inactive	
O=C(O)c1ccc(S(=O)(=O)N(Cl)Cl)cc1	inactive	
CCCCCCCCC(CCCCCC)C(=O)O (stereo not given)	inactive	
CCC(=O)O[C@]1(C(=O)CCl)[C@@H](C)C[C@H]2[C@@H]3C[C@H](F)C4=CC(=O)C=C[C@]4(C)[C@@]3(F)[C@@H](O)C[C@@]21C	inactive	
C=C1/C(=C\C=C2/CCC[C@]3(C)[C@@H]([C@H](C)CCCC(C)(C)O)CC[C@@H]23)C[C@@H](O)C[C@@H]1O		21 µM (active)
C[C@H](CN1CCCC1)C(=O)c1ccc(C(F)(F)F)cc1	inactive	
COc1c(C)c2c(c(O)c1C/C=C(\C)CCC(=O)OCCN1CCOCC1)C(=O)OC2	inactive	
N[C@@H](COP(=O)(O)O)C(=O)O	inactive	
CC(=O)O[C@@H]1C(=O)O[C@@H]2[C@H]1OC(=O)[C@@H]2OC(C)=O	inactive	
CCCCCCCC(=O)CC[C@@H]1[C@@H](C/C=C\CCCC(=O)OC(C)C)[C@@H](O)C[C@H]1O		41.9 µM (active)
O=S1(=O)c2cccc3cccc(c23)N1CCCN1CCN(c2ccc(F)cc2)CC1	inactive	
O=[N+]([O-])c1cccc(I)c1	inactive	
CC1=CC(C)(C)Nc2ccccc21	inactive	
CC(CNC1CCCCC1)OC(=O)c1ccccc1 (stereo not given)	inactive	
CN(C)C(=O)C(CCN1CCC(O)(c2ccc(Cl)cc2)CC1)(c1ccccc1)c1ccccc1	inactive	
O=C(O)CN(CC(=O)O)CC1=CC2C(=CC1=O)Oc1cc(O)c(CN(CC(=O)O)CC(=O)O)cc1C21OC(=O)c2ccccc21 (stereo not given)	inactive	
